The values that follow come from PMC5540273 (PLoS ONE, 2017).

Where two headings read alike, the source gives them in different places.

One assay deals with CDC2L2. The following applies: concentration: 1 μM,replicates: in singlicate; n = 1.
The next assay concerns T1, CDC2L5.
T1 construct: gene CDK13
The following applies: n = 1.

The test system of another assay is T2, CDK11.
T2 construct: gene CDK19
The following applies: concentration: 1 μM,replicates: in singlicate; n = 1.

A further assay relates to CDK2. The following applies: concentration: 1 μM,replicates: in singlicate; n = 1.
The test system of the next assay is CDK3. The conditions noted are these: concentration: 1 μM,replicates: in singlicate; n = 1.
Another assay concerns CDK4-cyclinD1. The conditions noted are these: n = 1.
For a further assay, the system named is CDK4-cyclinD3. The following applies: n = 1.
In another assay the test system is CDK4. The following applies: n = 1.
The next assay has as its system CDK5. The following applies: concentration: 1 μM,replicates: in singlicate; n = 1.
The test system of a further assay is CDK7. The following applies: concentration: 1 μM,replicates: in singlicate; n = 1.
A further assay concerns CDK8. The conditions noted are these: concentration: 1 μM,replicates: in singlicate; n = 1.
The subject of a further assay is CDK9. The conditions noted are these: concentration: 1 μM,replicates: in singlicate; n = 1.
Another assay relates to CDKL1. The conditions noted are these: concentration: 1 μM,replicates: in singlicate; n = 1.
The subject of another assay is CDKL2. The conditions noted are these: concentration: 1 μM,replicates: in singlicate; n = 1.
A further assay concerns CDKL3. The following applies: concentration: 1 μM,replicates: in singlicate; n = 1.
A further assay relates to CDKL5. The conditions noted are these: concentration: 1 μM,replicates: in singlicate; n = 1.
Another assay has as its system CHEK1. The following applies: concentration: 1 μM,replicates: in singlicate; n = 1.
The next assay relates to CHEK2. The following applies: concentration: 1 μM,replicates: in singlicate; n = 1.
A further assay has as its system CIT. The conditions noted are these: concentration: 1 μM,replicates: in singlicate; n = 1.
The next assay deals with CLK1. The following applies: concentration: 1 μM,replicates: in singlicate; n = 1.
[1] abbreviates: concentration: 1 μM,replicates: in singlicate.
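Also: KINOMEscan kinase panel screen.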

Turning to `CC(=O)c1c(-c2ccncc2)[nH]c(-c2ccncc2)c1C` [GW493036], the “%Inh” value in the assay with CDC2L2 came to 4%; in the assay on CDC2L5 (setting [1]), 0%; in the assay on CDK11, 13%; with CDK2, 31%; with CDK3, 53%; in the assay with CDK4-cyclinD1 (setting [1]), 0%. The “%Inh” value is 38% with CDK4-cyclinD3 (setting [1]); 0% with CDK4 (setting [1]); 0% in the assay on CDK5; 96.2% with CDK7; 0% in the assay on CDK8; 87% in the assay with CDK9. Further, the “%Inh” value with CDKL1 came to 0%; in the assay with CDKL2, 43%; in the assay on CDKL3, 16%; in the assay with CDKL5, 35%; in the assay on CHEK1, 83%; in the assay on CHEK2, 0%. Further, the “%Inh” value in the assay with CIT is on record as 100%; in the assay on CLK1 it was 99.8%.

For `O=C(NOCC1CC1)c1cc(Br)c(F)c(F)c1Nc1ccc(I)cc1Cl`, the “%Inh” value in the assay with CDC2L2 worked out at 0%; in the assay on CDC2L5 (setting [1]), 0%; with CDK11, 0%; in the assay with CDK2 it was 0%; in the assay with CDK3 it was 14%; with CDK4-cyclinD1 (setting [1]) it was 0%. Also, the “%Inh” value is given as 17% in the assay on CDK4-cyclinD3 (setting [1]); 14% in the assay on CDK4 (setting [1]); 0% in the assay on CDK5; 0% in the assay on CDK7; 0% in the assay on CDK8; 0% in the assay on CDK9. Also, the “%Inh” value was found to be 8% in the assay with CDKL1; 0% in the assay on CDKL2; 0% with CDKL3; 0% in the assay on CDKL5; 0% in the assay with CHEK1; 0% in the assay with CHEK2. In addition, the “%Inh” value in the assay on CIT and in the assay on CLK1 was 0% in each case.

For the compound `CCN1CCN(CCCC(=O)Nc2n[nH]c3nc(-c4ccc(O)cc4)c(Br)cc23)CC1` [SB-731579], the “%Inh” value in the assay on CDC2L2 stood at 4%; in the assay on CDC2L5 (setting [1]), 0%; in the assay on CDK11, 0%; with CDK2 it was 1%; in the assay on CDK3, 30%; in the assay on CDK4-cyclinD1 (setting [1]), 99.5%. The “%Inh” value in the assay on CDK4-cyclinD3 (setting [1]) was determined as 95.1%; in the assay on CDK4 (setting [1]), 22%; in the assay with CDK5 it was 0%; in the assay on CDK7 it was 94.7%; with CDK8, 14%; with CDK9, 0%. The “%Inh” value is on record as 23% in the assay on CDKL1; 73% with CDKL2; 2% in the assay on CDKL3; 86% in the assay with CDKL5; 0% in the assay on CHEK1; 15% in the assay on CHEK2. For the same compound, the “%Inh” value in the assay on CIT was 63%; with CLK1, 47%.

Take `COc1cccc(OC)c1C(=O)Nc1cccc(-c2nn3ccccc3c2-c2ccnc(Nc3cccc(F)c3)n2)c1` [GSK361065]: the “%Inh” value is on record as 0% with CDC2L2; 1% with CDC2L5 (1 µM); 0% in the assay on CDK11; 0% with CDK2; 0% with CDK3; 0% with CDK4-cyclinD1 (1 µM). Besides, the “%Inh” value was 7% with CDK4-cyclinD3 (1 µM); 0% in the assay on CDK4 (1 µM); 21% in the assay with CDK5; 22% in the assay with CDK7; 0% with CDK8; 0% in the assay on CDK9. The “%Inh” value in the assay with CDKL1 is recorded as 15%; in the assay on CDKL2, 6%; in the assay with CDKL3 it was 3%; with CDKL5, 0%; in the assay with CHEK1, 13%; in the assay on CHEK2, 0%. For the same compound, the “%Inh” value is recorded as 36% in the assay on CIT and 21% with CLK1.

`N#Cc1cccc(C(=O)NC2CCN(c3ccnc(Nc4ccc(F)cc4)n3)C2)c1` (stereo not shown) [GSK1379708]: the “%Inh” value was 0% in the assay on CDC2L2; 0% with CDC2L5 (setting [1]); 4% in the assay on CDK11; 0% with CDK2; 0% with CDK3; 0% in the assay with CDK4-cyclinD1 (setting [1]). Moreover, the “%Inh” value in the assay with CDK4-cyclinD3 (setting [1]) is given as 0%; in the assay with CDK4 (setting [1]), 10%; with CDK5 it was 0%; in the assay on CDK7, 0%; in the assay with CDK8, 19%; in the assay with CDK9, 0%. The “%Inh” value worked out at 8% in the assay with CDKL1; 17% in the assay with CDKL2; 0% in the assay with CDKL3; 6% in the assay with CDKL5; 0% in the assay on CHEK1; 0% with CHEK2. Besides, the “%Inh” value in the assay with CIT was determined as 11%; with CLK1, 14%.
